We go through 24 compounds from PubChem BioAssay (NCATS).

SMILES strings stand for the structures. Inconclusive results are not listed. Unmarked numbers belong to inactive results. Calls of active or inactive are those of the source. The call rests on the fitted dose curve; in most records, active means well fitted cell-killing curve with a large enough effect; inconclusive means small, poorly fitted or top-dose-only effect; inactive means flat fitted curve, though single readings scatter.
On the % scale 0 is the no-effect control and ±100 the full control effect.

This assay in a line: Cellular viability qHTS for adrenocortical cancer (ACC) cell line SW-13 (AID 1963989). Further: nearly all actives have a fitted effect of over 65% in size.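 On activity (max response): cells grown in serum-free medium with ITS supplement.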 The conditions noted are these: SW-13 ACC cells viability, CellTiter-Glo, 48 h; activity (max response): active compounds read low. The text has this:
PI: Naris Nilubol, MD Surgical Oncology Program, National Cancer Institute (NCI) National Institute of Health (NIH), Bethesda, Maryland Adrenocortical cancer (ACC) is a rare malignancy with poor survival outcomes and few treatment options. Currently, mitotane is the only FDA-approved therapy for ACC. Although adjuvant radiation therapy is rarely utilized, it has the potential to improve survival in select cases. Through a quantitative high-throughput drug screen (qHTS), we identified auranofin (AF), a thioredoxin reductase (TXNRD) inhibitor, as a promising candidate drug. This study aims to evaluate whether AF can enhance the efficacy of radiation therapy in the treatment of ACC. Two human ACC cell lines, SW-13 and NCI-H295R, were screened using the National Center for Advancing Translational Sciences (NCATS) Pharmaceutical Collection (NPC) and the Mechanism Interrogation PlatE (MIPE) library (~4,991 compounds). CellTiter-Glo (Cat # G7570, Promega, Madison, WI) was utilized to measure cell viability. Described herein are the results of the corresponding viability assay.
PROTOCOL TABLE (as described by Inglese J, Shamu CE and Guy RK. 2007) SEQUENCE No. (e.g., 1, 2, 3, etc.); […] (e.g., Cells, Incubation, Reagent, etc.); VALUE; DESCRIPTION. 1; Cells; 5 uL; white, solid-bottom, 1536-well tissue-culture treated plates. 2; Time; overnight culture at 37C with 5% CO2. 3; Compounds and control; 23 nL; Kalypsis pin tool (Wako USA) equipped with a 1536-well pin head to transfer to the assay plates. 4; Time; 48 hours; 37C with 5% CO2. 5; Reagent; 4 uL; CellTiter-Glo luminescent substrate mix. 6; Time; 20 min at room temperature. 7; Detection; Luminescence; ViewLux plate reader NOTES (numbers refer to Sequence numbers above) 1. SW13 cells were harvested from a T175 flask and resuspended in ITS-supplemented DMEM serum-free medium at a concentration of 300 000 cells/mL. Then 5 uL of resuspended cells were dispensed into each well of white, solid-bottom, 1536-well tissue-culture-treated plates using a multidrop combi dispenser. The plates were covered with stainless steel gasket lids. 2-3. The plates were cultured overnight at 37C with 5% CO2. Twenty-three nL of compounds (eight selected concentrations from the NPC / MIPE) or positive control (10 mM stock of bortezomib) in DMSO was transferred to each well of the assay plate using a pin tool (Kalypsys, San Diego, CA, USA). The final concentration of the compounds in the 5 uL assay volume ranged from 0.5 nM to 46 uM. 4-6. After 48 hours of incubation at 37C and 5% CO2, 4 uL of CellTilter-Glo luminescent substrate mix (Promega, Madison, WI, USA) was added to each well. Then the plates were incubated for 20 minutes at room temperature. 7. After incubation, luminescence was measured using a ViewLux plate reader (PerkinElmer, Waltham, MA, USA) with a clear filter was used to measure the number of metabolically competent cells. To determine compound activity in the qHTS assay, the titration-response data for each sample was plotted and modeled by a four-parameter logistic fit yielding IC50 and efficacy (maximal response) values. […] REFERENCES: Inglese J, Shamu CE and Guy RK, Reporting data from high throughput screening of small molecule libraries, Nature Chemical Biology, 2007, 3(8): 438-441. doi.org/10.1038/nchembio0807-438.
For orientation: qHTS replaces the single test concentration by a dilution series.
For the compound `Cn1cc(C(=O)[C@@H]2CCc3nc[nH]c3C2)c2ccccc21`, the activity (max response) was -8.02%.
For the compound `CCc1cc(Nc2nccc(-c3c(-c4ccc(OC)c(C(=O)Nc5c(F)cccc5F)c4)nc4ccccn34)n2)c(OC)cc1N1CCC(N2CCN(S(C)(=O)=O)CC2)CC1`, the activity (max response) was -11.3%.
On to `C=C[C@@H]1CN2CCC1C[C@H]2[C@H](O)c1ccnc2ccc(OC)cc12` (some centres undefined), for which the activity (max response) was 5.73%.
As for `C/C=C(/C(=C/C)c1ccc(OC(C)=O)cc1)c1ccc(OC(C)=O)cc1`, the Potency is 18.4 µM (active).
Regarding `C=CC[N+]1([C@H]2C[C@H]3[C@@H]4CC[C@H]5C[C@H](O)[C@@H](N6CCOCC6)C[C@]5(C)[C@H]4CC[C@]3(C)[C@H]2OC(C)=O)CCCC1`, the activity (max response) was -12.6%.
Still for that read-out and setting: the figure for `CC(C)NC[C@@H](O)COc1cccc2ccccc12` is -19.3%.
Same read-out and setting: the figure for `O=C(O)c1c(O)c(-c2ccccc2)nc2ccccc12` is 3.37%.
Consider `COc1ccc([C@@H]2Sc3ccccc3NC(=O)[C@@H]2O)cc1`, for which the Potency is 7.31 µM (active).
Turning to `N[C@H](C(=O)O)[C@@H](O)c1ccc(O)c(O)c1`, the activity (max response) was 16%.
Same read-out and setting: the figure for `CCn1c(=O)c2c(nc(/C=C/c3ccc(OC)c(OC)c3)n2C)n(CC)c1=O` is -21.5%.
On the same count and under the same terms, the figure for `O=C(Cc1ccccc1)Nc1nnc(CCSCCc2nnc(NC(=O)Cc3ccccc3)s2)s1` is 11.1%; for `COc1ccc2cc(CCC(C)=O)ccc2c1` it is 2.06%; for `C[C@H]1CN(C2COC2)CCN1c1ccc(Nc2cc(-c3ccnc(N4CCn5c(cc6c5CC(C)(C)C6)C4=O)c3CO)cn(C)c2=O)nc1` it is 10.6%.
For `CCC(=O)Oc1ccc2c(c1)CC[C@@H]1[C@@H]2CC[C@@]2(C)[C@H]1C[C@@H](OC(=O)CC)[C@@H]2OC(=O)CC`, the activity (max response) was 0.953%.
Consider `COc1ccc2c(c1)C(=O)N(CCc1ccc(S(=O)(=O)NC(=O)NC3CCCCC3)cc1)C(=O)C2(C)C`, for which the activity (max response) was -10.4%.
`O=C(CCCN1CCN(c2ccccn2)CC1)c1ccc(F)cc1`: the activity (max response) is -12.5%.
For `Nc1n[n+]([O-])c2ccccc2[n+]1[O-]`, the activity (max response) is -11.6%.
Turning to `COc1ccc(-n2c(SCCCN3C(=O)c4cccc5cccc(c45)C3=O)nnc2-c2ccncc2)cc1`, the activity (max response) is -14.9%.
Consider `CC(=C(CCOC(=O)C(C)C)SSC(CCOC(=O)C(C)C)=C(C)N(C=O)Cc1cnc(C)nc1N)N(C=O)Cc1cnc(C)nc1N`, for which the activity (max response) was 9%.
As for `C[C@H](N)C(=O)N[C@@H](C)C(=O)NC1[C@H]2CN(c3nc4c(cc3F)c(=O)c(C(=O)O)cn4-c3ccc(F)cc3F)C[C@@H]12` (some centres undefined), the activity (max response) was -13.3%.
On to `CCCCN(CCCC)C(C(N)=O)c1ccc(OC)cc1` (centres undefined), for which the activity (max response) is 14.1%.
With `O=C(CCBr)N1CCN(C(=O)CCBr)CC1`, the activity (max response) was -6.49%.
Same read-out and setting: in the case of `Cc1c(Cl)cccc1S(=O)(=O)Nc1nc(CCN2CCOCC2=O)cs1` it was 12.4%; in that of `CN(C(=O)CCCOc1ccc2[nH]c(=O)ccc2c1)C1CCCCC1`, -3.83%.
